Experimental findings from PubChem BioAssay AID1645879 (National Center for Advancing Translational Sciences (NCATS), 2021) are described below.

The structures appear in SMILES notation. Results filed as inconclusive are left out. Unmarked numbers belong to inactive results. Calls follow the shape of the dose curve; as a rule, active = well fitted inhibition curve with a large enough effect; inconclusive = small, poorly fitted or top-dose-only effect; inactive = no such curve, though single readings can be large or run the other way.

The experiment can be described thus: Counterscreen qHTS assay for inhibitors of N-terminal methyltransferase 1 (NTMT1): SPKRIA Counterscreen Assay. Particulars: biochemical qHTS; series mostly up to 99.2 µM; activity change, negative = inhibition: at the top concentration. An excerpt: Assay Submitter (PI): Rong Huang Ph.D,
Purdue University, West Lafayette, IN 47907
The N-terminal methytransferase 1 is the first methyltransferase that methylates protein alpha-N-amines and plays an important role in regulating cell mitosis, chromatin interactions and DNA repair. It is observed to be over-expressed in various cancer patient tissues like malignant melanoma and colorectal cancer tissues. Knockdown of NTMT1 in cancer cells causes cell mitotic defects and enhances sensitivity to DNA damaging chemotherapeutics. […] These critical cellular processes in which NTMT1 is implicated, coupled with emerging links to cellular dysfunction, strengthen the inference that NTMT1 is a compelling novel anticancer target. Progress have been made in understanding the molecular properties of NTMT1 and the biological consequences of protein alpha-N-terminal methylation, but there are no specific small molecule probes available for NTMT1 to fully characterize its MTase activity. To address this unmet need, a panel of assay is created and established to enable quantitative high-throughput screening (qHTS) for novel, potent, and selective small molecule NTMT1 inhibitors. Two orthogonal qHTS that use different reagents (ThioGlo vs. MTaseGlo) are developed for primary robotic screening against the NCATS chemical library of more than 400,000 small molecules. Identified inhibitors are reacquired, validated, and further characterized.
MTaseGlo Assay is a luminescence screen that measure the activity of methyltransferases based on the reaction product S-adenosyl homocysteine (SAH). The substrate SAM is converted to SAH upon enzyme activation. MTase-Glo reagent and detection solution convert SAH to ATP and measure the light from the luciferase reaction. Nicotinamide N-methyltransferase (NNMT) is a cystolic enzyme that catalyzes the transfer of a methyl group from the co-factor SAM onto the substrate, nicotinamide (NA) to form 1-methyl-nicotinamide (MNA) and SAH. NNMT MTaseGlo assay is used as a counterscreen to evaluate selectivity of identified inhibitors.
SPKRIA and Ac-RCC-10 control is provided by the Huang laboratory.
PROTOCOL TABLE; SEQUENCE No. (e.g., 1, 2, 3, etc.); […] (e.g., Cells, Incubation, Reagent, etc.); VALUE; DESCRIPTION
1; Reagent; 3 uL; dispense assay buffer.
2; Compound; 23 nL; pin compounds and control into the assay plate.
3; Time; 15 min; room temperature incubation.
4; Reagent; 1 uL; dispensed [4x] substrate or buffer.
5; Time; 30 min; incubate at room temperature.
6; Reagent; 1 uL; dispense MTase-Glo Reagent (R).
7; Time; 30 min; incubate at room temperature.
8; Reagent; 5 uL; dispense [1x] MTase-Glo Detection Solution to allow for ADP to be converted to ATP.
9; Centrifugation; 1,000 RPMs; assay plates were centrifuged.
10; Incubation; 30 min; room temperature.
11; Detection; Luminescence; ViewLux plate reader (clear filter, 10 second exposure).
NOTES (numbers refer to Sequence numbers above; values are from representative experiments)
1; Dispense the assay buffer into Greiner 1536-well black / solid bottom assay plate (Greiner Bio One, Monroe, NC).
2; Pin control inhibitor Ac-RCC1-10 at a final concentration range of 234 nM to 143 uM using a Wako Pin Tool (Wako Automation USA) equipped with a 1536-slotted pin array (Wako Automation, Richmond, VA). Pin compound library into the assay plates (columns 5 - 48) at a final concentration range of 97 nM to 250 uM.
3; Incubate the assay plates at room temperature.
4; Dispense 1 uL of substrate SPKRIA solution (final concentration 1 uM) or 1 uL buffer was added to the wells bringing the final assay volume to 4uL. The assay plate was covered with metal lids.
5; Incubate the assay plate at room temperature.
6; Dispense 1 uL of 5x MTase-Glo Reagent in the assay plate.
7; Incubate at room temperature to allow for SAH to be converted to ADP
8; Dispense 5 uL of 5x MTase-Glo Detection Solution in the assay plate to allow for ADP to be converted to ATP.
9; Assay plates were centrifuged for 15 seconds.
[…]
For `C[C@@H]1CC2=CC(=O)CC[C@@H]2[C@H]2CC[C@@]3(C)[C@@H](CC[C@]3(C)O)[C@@H]21`, the “activity change, negative = inhibition” value was -13.2%.

As to `C[C@]12CC[C@H]3[C@@H](CCC4=CC(=O)CC[C@@H]43)[C@@H]1CC[C@@H]2O`, the “activity change, negative = inhibition” value was -10.8%.

For the compound `CC[C@]1(O)CC[C@H]2[C@@H]3CCC4=CCCC[C@@H]4[C@H]3CC[C@@]21C`, the “activity change, negative = inhibition” value was -1.58%.

As to `CN(C)CCc1c[nH]c2cccc(O)c12`, the “activity change, negative = inhibition” value was -10.5% [at 204 µM].

On to `C[C@]12CCC(=O)C=C1CC[C@@H]1[C@@H]2CC[C@@]2(C)[C@H]1CC[C@]2(C)O`, for which the “activity change, negative = inhibition” value is -3.68%.

In the case of `C[C@H](N)C(=O)c1ccccc1`, the “activity change, negative = inhibition” value was -17.5% [at 251 µM].

In the case of `C=CC[C@]1(O)CC[C@H]2[C@@H]3CCC4=CC(=O)CCC4=C3C=C[C@@]21C`, the “activity change, negative = inhibition” value is 4.78%.

For the compound `CCc1cc(OC)c(C[C@H](C)N)cc1OC`, the “activity change, negative = inhibition” value is -7.41% [at 204 µM].
